Hits are enriched below; roughly 11% of the tested compounds scored in any of these assays.
BAZ2B inh: BAZ2B (human) inhibition. 360,000 tested, 4.4% active. Potency, µM (series often up to 114 µM), inactives show at the top dose activity change, negative = inhibition, usual class: inhibitors. AID 504333. AlphaScreen BAZ2B-H3K14Ac peptide displacement; note: % is set by controls: 0 for no effect and ±100 for the full control effect; nearly all actives have a fitted effect of over 60% in size
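In this displacement format the biotinylated H3(5-23) peptide acetylated at Lys14 serves as ligand at 50 nM, with BAZ2B at 50 nM in PBS pH 7.4 containing 0.01% Tween-20. Donor and acceptor beads are 10 ug/mL final.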
HP1b chromo inh: blocks HP1-beta chromodomain binding to methylated histone tails. AlphaScreen HP1-beta / biotin-H3K9me3 peptide binding. Potency, µM (top dose mostly 114 µM), inactives show top-dose activity change, negative = inhibition, most hits filed as inhibitors. 390,000 tested, 0.56% active. AID 540317; note: nearly all actives have a fitted effect of over 70% in size
Target sequence (P83916 whole entry, looked up): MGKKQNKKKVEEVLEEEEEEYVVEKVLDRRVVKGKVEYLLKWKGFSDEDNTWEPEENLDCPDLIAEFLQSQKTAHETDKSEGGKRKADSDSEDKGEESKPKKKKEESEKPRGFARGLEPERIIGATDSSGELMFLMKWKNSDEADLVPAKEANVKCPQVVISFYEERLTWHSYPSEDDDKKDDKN
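Compound inhibition of the preformed complex between 50 nM HP1-beta and 50 nM biotinylated H3K9me3 peptide was read by AlphaScreen. Buffer was PBS pH 7.4 with 0.01% Tween-20. Incubations ran 30 min at room temperature, with 10 ug/mL donor/acceptor beads.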
L3MBTL1 inh: blocks human L3MBTL1; Q9Y468; AlphaScreen L3MBTL1–H3K9me1 peptide binding; Potency, µM (highest dose often 57.1 µM), for inactives: at the top dose activity, negative = inhibition, most hits filed as inhibitors; 230,000 tested, 0.66% active; AID 485360; note: % is set by controls: 0 for no effect and ±100 for the full control effect; nearly all actives have a fitted effect of over 60% in size
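AlphaScreen proximity signal between nickel-chelate acceptor and streptavidin donor beads (final 10 ug/mL) reports binding of 50 nM L3MBTL1 to 75 nM biotin-H3 K9me1 peptide; complex incubated with compounds 30 min at room temperature; cefsulodin titration as control.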
G9a block: blocks human histone lysine methyltransferase G9a; 350,000 tested, 8.8% active; G9a H3K9 monomethylation, AlphaScreen, 2 h; Q96KQ7; Potency, µM (top dose mostly 102 µM), inactives show top-dose activity, negative = inhibition, most hits filed as inhibitors; AID 504332; note: % is set by controls: 0 for no effect and ±100 for the full control effect; nearly all actives have a fitted effect of over 75% in size
Target sequence (Q96KQ7 913-1193 limits assumed): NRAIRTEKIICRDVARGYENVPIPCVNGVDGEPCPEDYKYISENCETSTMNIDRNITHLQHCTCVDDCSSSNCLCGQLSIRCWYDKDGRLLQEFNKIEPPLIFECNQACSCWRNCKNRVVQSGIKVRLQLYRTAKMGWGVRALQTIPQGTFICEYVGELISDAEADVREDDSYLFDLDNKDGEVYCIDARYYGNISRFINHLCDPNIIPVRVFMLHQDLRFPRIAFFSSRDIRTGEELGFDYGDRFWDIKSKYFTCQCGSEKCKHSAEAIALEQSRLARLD
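Compounds were preincubated with 20 nM G9a for 15 min, after which biotinylated H3K9 peptide (500 nM) and SAM (20 uM) started a 2 h room-temperature reaction. Monomethylated product was quantified by antibody-based AlphaScreen chemiluminescence.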
JMJD2A Tudor inh: inhibitors of human JMJD2A Tudor domain. O75164. AlphaScreen JMJD2A-Tudor / H3K4me3 peptide binding. Potency, µM (top dose mostly 114 µM), inactives show top-dose activity change, negative = inhibition, hits mostly inhibitors. 390,000 tested, 4.4% active; note: % is set by controls: 0 for no effect and ±100 for the full control effect; nearly all actives have a fitted effect of over 50% in size
Starred values were filed as active, the others as inactive; [ ] = remark or other dose. Calls come from the whole dose curve; as a rule, active = well fitted inhibition curve with a large enough effect; inconclusive = small, poorly fitted or top-dose-only effect; inactive = no such curve, though single readings can be large or run the other way. Potency is the fitted concentration of half-maximal effect.

Cc1nc2ccc(N=NN(C)C)cc2[nH]1 was read as BAZ2B inh -21%, HP1b chromo inh 16µM*, L3MBTL1 inh 4% and JMJD2A Tudor inh -23%.
`Cc1ccc(C(c2sc3nc(-c4ccco4)nn3c2O)N2CCC3(CC2)OCCO3)cc1` (centres undefined) gave BAZ2B inh -23%, HP1b chromo inh 27%, G9a block -27%[59 µM] and JMJD2A Tudor inh -9%.
O=c1[nH]c2ccc(NCc3ccccc3F)cc2[nH]1 was read as BAZ2B inh inconclusive, HP1b chromo inh -1%, G9a block 18µM* and JMJD2A Tudor inh inconclusive.
`C=C1CN(C(C(=O)OC)C(C)C)S(=O)(=O)c2ccc(F)cc21` (centres undefined) gave HP1b chromo inh 43% and JMJD2A Tudor inh -3%.
For c1cnc2ccc(-c3ccc4ncccc4c3)cc2c1 the results were BAZ2B inh 0%, HP1b chromo inh 38%, L3MBTL1 inh -2%[2.29 µM], G9a block 22%[0.501 µM] and JMJD2A Tudor inh -26%.
Screening COc1ccc2nc(C)c(C(=O)OCCN(C)C)cc2c1 returned BAZ2B inh 5%, L3MBTL1 inh -2% and G9a block 50µM*.
Screening CC1CCCC/C1=N/Nc1ccc([N+](=O)[O-])cc1[N+](=O)[O-] (centres undefined) returned BAZ2B inh inconclusive, HP1b chromo inh -60%, G9a block 35µM* and JMJD2A Tudor inh 50µM*.
CC1CC[C@]2(CO)CC[C@]3(C)C(=CCC4[C@@]5(C)CCC(O)C(C)(C)C5CC[C@@]43C)C2C1C (some centres undefined) was read as G9a block -12%[2.33 µM].
For COc1ccc(-c2noc(CCC(=O)O)n2)cc1 the results were BAZ2B inh -5%, HP1b chromo inh 14%, L3MBTL1 inh -6%, G9a block -25% and JMJD2A Tudor inh -10%.
`Oc1ccccc1N=Nc1nc(-c2ccccc2)c(-c2ccccc2)[nH]1` gave BAZ2B inh 13µM*, HP1b chromo inh 32µM*, G9a block inconclusive and JMJD2A Tudor inh 13µM*.
`CCOC(=O)N1CCN(C(=O)COC(=O)C2CCN(S(=O)(=O)c3c(Cl)cccc3Cl)CC2)CC1` gave BAZ2B inh 2%, HP1b chromo inh 20%, L3MBTL1 inh 13%, G9a block 50µM* and JMJD2A Tudor inh -17%.
O=C(O)C1Cc2ccccc2CN1C(=O)COc1ccc(Br)cc1 (centres undefined) was read as HP1b chromo inh 6%, G9a block 50µM* and JMJD2A Tudor inh inconclusive.
COc1ccc(N2C(=S)NC3N2C(=S)NC3(C)c2ccccc2)cc1 (centres undefined) was read as BAZ2B inh inconclusive, HP1b chromo inh 12%, L3MBTL1 inh -3%, G9a block 28µM* and JMJD2A Tudor inh -23%.
For CCCSc1nc2c([nH]1)c(=O)n(C)c(=S)n2C the results were HP1b chromo inh 27% and JMJD2A Tudor inh -19%.
`CC(=O)NC(c1ccc(Cl)cc1Cl)c1ccc2cccnc2c1O` (centres undefined) gave BAZ2B inh 28µM*, HP1b chromo inh -3%, L3MBTL1 inh -27% and JMJD2A Tudor inh 28µM*.
Screening CCc1ccccc1NC(=O)CN(C)Cc1nc(N)nc(Nc2ccccc2C)n1 returned BAZ2B inh -38%, HP1b chromo inh 10%, L3MBTL1 inh -19%, G9a block -32% and JMJD2A Tudor inh inconclusive.
Screening CCCc1nc2nc(C)c(NS(=O)(=O)c3ccc([N+](=O)[O-])cc3)c(=O)n2[nH]1 returned BAZ2B inh 6%, HP1b chromo inh 53%, G9a block 79µM* and JMJD2A Tudor inh -5%.
For COc1cccc(/C=C2\SC(=S)N(N3C(=O)CCCC3=O)C2=O)c1 the results were BAZ2B inh 25µM*, HP1b chromo inh inconclusive, L3MBTL1 inh -10%, G9a block 22µM* and JMJD2A Tudor inh -85%.
Screening Cc1ccc(-n2nc(C(=O)N(C)c3ccccc3Cl)c3c4ccccc4n(C)c3c2=O)cc1 returned HP1b chromo inh -2%, G9a block -27%[59 µM] and JMJD2A Tudor inh -28%.
COc1ccc(-c2nnc(SCC(=O)NC3CCCC3)n2C)cc1 was read as BAZ2B inh -2%, HP1b chromo inh 32%, G9a block inconclusive and JMJD2A Tudor inh 9%.
CC(C)Cc1nc2sc3c(c2c(=O)n1N)CC(C(C)C)OC3 (centres undefined) was read as BAZ2B inh 2%, HP1b chromo inh 16%, L3MBTL1 inh 8%, G9a block 4% and JMJD2A Tudor inh -2%[11.4 µM].
`CCNc1ncc2nc(-c3ccc(Cl)cc3)c(=O)n(C3CC3)c2n1` gave G9a block 0%[12.7 µM].
`COc1cc2nc(N3CCN(C(=O)OCc4ccccc4)[C@H](C(=O)NC(C)(C)C)C3)nc(N)c2cc1OC` gave BAZ2B inh -17%, HP1b chromo inh 13%, L3MBTL1 inh 7%, G9a block 7.1µM* and JMJD2A Tudor inh -28%.
Screening CCn1cnc2cc(NCc3ccc(Cl)cc3)ccc21 returned BAZ2B inh inconclusive, HP1b chromo inh -22%, G9a block 50µM* and JMJD2A Tudor inh inconclusive.
Clc1ccc(CNCCCSc2ncccn2)cc1Cl was read as BAZ2B inh -14%[57.1 µM], HP1b chromo inh 13%, L3MBTL1 inh 7%, G9a block 40µM* and JMJD2A Tudor inh -15%.
`O=C(C[n+]1ccc(C(=O)N/N=C/c2ccc(OCc3ccccc3)cc2)cc1)c1ccccc1` gave BAZ2B inh 5%, HP1b chromo inh 5%, G9a block inconclusive and JMJD2A Tudor inh -35%.
CN(C)c1cc(-c2cccc(NS(C)(=O)=O)c2)ncn1 was read as G9a block -9%[0.501 µM].
For O=C(O)c1cc([N+](=O)[O-])c(NCCC2=CCCCC2)c([N+](=O)[O-])c1 the results were BAZ2B inh -27%, HP1b chromo inh -4%, G9a block 50µM* and JMJD2A Tudor inh -32%.
Screening C=CCn1c(SCC(=O)Nc2ccc3c(c2)OCCO3)nnc1-c1ccccn1 returned BAZ2B inh inconclusive, HP1b chromo inh 11%, L3MBTL1 inh -3%, G9a block -2% and JMJD2A Tudor inh 89µM*.
Screening COc1cc(C2NC(=O)NC(O)(C(F)(F)F)C2C(=O)c2ccc(Cl)cc2)ccc1O (centres undefined) returned BAZ2B inh -27%, HP1b chromo inh 50%, L3MBTL1 inh 3%, G9a block 79µM* and JMJD2A Tudor inh -18%[57.1 µM].
Screening CCc1ccc(C(=O)NNc2cc(Cl)ccc2Cl)cc1 returned BAZ2B inh -8%, HP1b chromo inh 62%, L3MBTL1 inh 3%, G9a block -3% and JMJD2A Tudor inh -25%.
